Among the data in publication PMC5540273 (PLoS ONE, 2017) are Kd values, retold here.

Assay [1] has as its system T1, PIP5K2C.
T1 construct: gene PIP4K2C

The subject of assay [2] is T2, PIK4CB.
T2 construct: gene PI4KB

Assay [3] concerns PIK3CD.
Assay [4] has as its system PIKFYVE.
Assay [5] has as its system PIK3CA.
The subject of assay [6] is PIK3CB.
Assay [7] has as its system T3, PFTK1.
T3 construct: gene CDK14

In assay [8] the test system is PIK3C2B.
The subject of assay [9] is PIK3CG.
The subject of assay [10] is PIP5K1C.

Each structure is given as a SMILES string. “And” between values parts separate entries of the source, which are not always exact repeats. Equal values may be shown once.
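Further: kd values determined as follow-up on hits from a single-replicate KINOMEscan panel screen.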

By Kd is commonly meant a measure of binding affinity in units of concentration. Lower therefore signals higher affinity. `COc1ccc(Nc2nccc(-c3cccc(NC(=O)c4cc5cc(F)ccc5[nH]4)c3)n2)cc1` [GSK1229782] came in with a Kd in assay [1] of 1400 nM. `Cc1cc(N2Cc3ccccc3C2)nc(Nc2ccc(S(=O)(=O)N3CCOCC3)cc2)n1.Cl` [GSK1669917] returned a Kd in assay [2] of over 10000 nM. On to `Cc1ccc(C(=O)Nc2ccc(Nc3ccnc4cc(-c5ccccn5)ccc34)cc2O)cc1.Cl` [GW440146], for which, in assay [3], the Kd is over 10000 nM. Regarding `COc1ccc2nc(-c3cccc(C)n3)nc(Nc3ccncc3)c2c1` [GSK204919], binding in assay [4] was characterised by a dissociation constant (Kd) of 1200 nM. That is a single-digit micromolar value. For the molecule `CS(=O)(=O)c1ccc(-c2nc3n(c2-c2ccncc2)CCC3)cc1` [SKF-105942], the Kd in assay [2] is over 10000 nM. For the molecule `CS(=O)(=O)c1ccc(-c2c(-c3ncn[nH]3)sc(N3CCOCC3)c2C#N)cc1`, the Kd turned out to be 21 nM in [5] and 77 nM in assay [6]. For the molecule `O=C(Nc1n[nH]c2cc(-c3cccc(F)c3F)ccc12)C1CC1` [SB-733894], the Kd in [4] was over 10000 nM.

On to `COc1ccc(CNC(=O)NC2CCN(c3ccnc(Nc4cc(OC)c(OC)c(OC)c4)n3)C2)cc1` (stereo not shown) [GSK1379748], for which the dissociation constant Kd in [1] was 600 nM. For `Cc1c(Cn2ccn3c(=O)cc(N4CCOCC4)nc23)cccc1C(F)(F)F` [GSK2289044], the dissociation constant (Kd) was 1.5 nM in assay [6] and 170 nM in [3].

In assay [4], `Cc1cccc(-c2nc(Nc3ccc4[nH]ncc4c3)c3ccccc3n2)n1` [GW857175] displayed a Kd of 700 nM. This lies in the sub-micromolar range. Consider `COc1cc2nccc(Nc3ccc(NC(=O)c4ccc(C)cc4)c(O)c3)c2cc1OC.Cl` [GW440132], for which the Kd in assay [7], in assay [8], in [5] and in assay [9] was over 10000 nM in each case. On to `COc1cc2ncn(-c3cc(OCC4CCCO4)c(C(N)=O)s3)c2cc1OC` (stereo not shown) [GSK204607], for which binding in assay [10] was put at a Kd of 7700 nM. In the case of `CSc1nn2c(=O)cc(N3CCOCC3)nc2n1Cc1cccc(C(F)(F)F)c1C` [GSK2363608], the Kd in [6] is 0.48 nM and 0.26 nM; in assay [3] it was 64 nM and 47 nM. `O=c1cc(N2CCOCC2)nc2n(Cc3cccc(Cl)c3Cl)ccn12` [GSK2286295]: the Kd in assay [6] was determined as 3.5 nM; in [3] it was 79 nM. In turn, `Cl.NC(=O)c1cccc(Nc2nccc(Nc3ccc(Oc4cccc(Cl)c4)c(Cl)c3)n2)c1` [GW659008] yielded a Kd in assay [2] of over 10000 nM.
